Measured values as given in PubChem BioAssay AID2606 (The Scripps Research Institute Molecular Screening Center, 2010).
About 160 (0.05%) of roughly 320,000 compounds were called active. For the sample, actives were picked, then their nearest neighbours and some compounds at random. Values without a mark were called inactive. No stated cut-off is given here; in the data, active means inhibition above about 38%; inactive means the rest.

What follows are molecules tested against Serine protease Rv3671c (Mycobacterium tuberculosis (strain ATCC 25618 / H37Rv)) (UniProt P9WHR9) (assay: inhibition of M. tuberculosis membrane protease Rv3671c – biochemical, fluorescence polarization, M. tuberculosis H37Rv, primary screen (AID 2606;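 further: extracellular domain of Rv3671c used as enzyme; 0% = enzyme with DMSO and 100% = no enzyme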)). Settings: at 5.96 µM; stronger effect = higher value.
Serine protease Rv3671c (Mycobacterium tuberculosis (strain ATCC 25618 / H37Rv)), sequence (P9WHR9 whole entry, looked up, the tested form may be a part): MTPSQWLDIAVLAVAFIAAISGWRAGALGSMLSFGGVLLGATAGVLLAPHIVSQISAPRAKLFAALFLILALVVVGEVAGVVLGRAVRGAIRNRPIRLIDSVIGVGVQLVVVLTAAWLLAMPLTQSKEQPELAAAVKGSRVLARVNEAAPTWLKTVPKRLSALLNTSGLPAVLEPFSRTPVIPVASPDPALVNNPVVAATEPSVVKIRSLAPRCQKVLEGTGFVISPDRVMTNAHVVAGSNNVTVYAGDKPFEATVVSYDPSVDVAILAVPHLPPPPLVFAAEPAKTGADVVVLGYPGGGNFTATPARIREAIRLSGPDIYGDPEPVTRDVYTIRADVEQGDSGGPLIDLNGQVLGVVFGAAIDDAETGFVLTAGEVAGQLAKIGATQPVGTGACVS

Row | Structure (SMILES) | inhibition
1 | c1ccc2[nH]c(-c3nc4ccccc4[nH]3)nc2c1 | 77.5% (active)
2 | Cc1cc(NC(=O)CCC(=O)N(Cc2ccccc2)C(C(=O)NC2CCCC2)c2ccc(C)o2)no1 (stereo unspecified) | -5.73%
3 | C=C(C)C(=O)Nc1cccc(C2=NOC3(C2)C[C@H](C(N)=O)N(C(=O)C(c2ccccc2)c2ccccc2)C3)c1 (stereo partly specified) | -1.51%
4 | CCOC(=O)[C@@H]1[C@H]2COc3ccc(Br)cc3[C@H]2N2C(=O)N(c3ccc(C)cc3)C(=O)[C@@]12C | 0.17%
5 | Cn1nnnc1SCC(=O)NNC(=O)c1ccc(Br)cc1 | -1.13%
6 | C=CCN1CCN(C(=O)CCCc2ccccc2)CC1 | -7.87%
7 | NS(=O)(=O)c1ccc(CNC(=O)c2ccc(Cl)cc2[N+](=O)[O-])cc1 | -8.53%
8 | Cc1ccc(-n2c(SCC(=O)Nc3ncc(Cl)cc3Cl)nc3ccccc32)cc1 | -17.4%
9 | COC(=O)c1cccc(N(CC(=O)NCC2CCCO2)C(=O)CCC(=O)Nc2cc(C)on2)c1 (stereo unspecified) | -6.9%
10 | CCc1ccc(N(C(=O)c2csnn2)C(C(=O)NC2CCCCC2)c2cccnc2)cc1 (stereo unspecified) | -1.12%
11 | CC(Sc1nnc(Cc2ccc([N+](=O)[O-])cc2)o1)C(N)=O (stereo unspecified) | -0.21%
12 | Cn1cnc(S(=O)(=O)Nc2ccc3c(c2)OCCO3)c1 | -5.54%
13 | OC(c1ccccc1)c1nccn1Cc1ccccc1 (stereo unspecified) | 0.91%
14 | COCc1c(C(=O)OCC(=O)Nc2ccc(OC(F)F)cc2)oc2ccccc12 | -1.7%
15 | COc1ccccc1Nc1nnc(SC(C)C(=O)NC2CC2)s1 (stereo unspecified) | 6.85%
16 | COc1ccccc1OCCNCC(O)COc1cccc2[nH]c3ccccc3c12 (stereo unspecified) | -3.15%
17 | COc1ccc(CCNC(=O)C2CC3Cn4c(nc5cc(C)c(C)cc54)C3N2C)cc1 (stereo unspecified) | -15.6%
18 | CC(=O)N1Cc2ccccc2CC1C(=O)O (stereo unspecified) | -1.84%
19 | CCCCCCCNc1nc(Cl)nc(NCCO)n1 | 1.57%
20 | Cc1cc(F)ccc1S(=O)(=O)Nc1ncnc2scc(-c3ccc(F)cc3)c12 | -10.2%
21 | O=C(O)C(c1ccccc1)C1(O)CCCCC1 (stereo unspecified) | 8.1%
22 | Cc1ccccc1CCN(CC(=O)NC1CCCCC1)C(=O)c1csnn1 | -0.33%
23 | CC(c1nnc(SCC(=O)Nc2sccc2C#N)n1-c1ccc(Cl)cc1)N(C)C (stereo unspecified) | 3.82%

Row | Structure (SMILES) | inhibition
24 | CCc1cccc2c(C=C(C#N)C#N)cn(CC(=O)N3CCCCC3)c12 | -5.84%
25 | C/C(=N\NC(=O)NC1CCCCC1)c1ccc(OC(F)F)cc1OC(F)F | -2.17%
26 | COc1cc(C(=O)NCc2ccncc2)cc(Br)c1OCc1ccccc1 | -8.67%
27 | CS(=O)(=O)c1ccc(Cl)c(NC(=O)COC(=O)c2ncc(Cl)c(Cl)c2Cl)c1 | 0.74%
28 | CCOc1ccc(/C=C(/NC(=O)c2ccccc2)C(=O)NCCC(=O)O)cc1 | -7.39%
29 | CC1CC(=NNC(=O)C2COc3ccccc3O2)CC(C)(C)C1 (stereo unspecified) | -11%
30 | COCCNc1nc2nonc2nc1N1CCCC1c1nccs1 (stereo unspecified) | -4.76%
31 | O=C1c2ccccc2C(=O)N1CCc1nn[nH]n1 | -7.39%
32 | COC(C/C=C/C(=O)[C@@H](C)OCc1ccccc1)OC | -4.04%
33 | CCn1ncc(CNC(=O)C2(C)CC2(Br)Br)c1C (stereo unspecified) | -2.88%
34 | COc1cc([N+](=O)[O-])cc([N+](=O)[O-])c1NC(=O)N1CCOCC1 | 0.53%
35 | COc1ccc(OC)c(NC(=O)Cc2cccs2)c1 | 2.15%
36 | CCOc1ccccc1NC(=O)C1CCCN(S(=O)(=O)c2ccccc2)C1 (stereo unspecified) | -17.1%
37 | CC(C)CC(COCc1ccc(Cl)cc1)N1CCN(C(=O)c2ccc(C(F)(F)F)cc2)CCC1=O (stereo unspecified) | -15.8%
38 | O=S(=O)(c1cc(Cl)ccc1Cl)N1CCN(Cc2ccco2)CC1 | -5.87%
39 | CC(=O)N1CCc2c(sc(NC(=O)CCS(=O)(=O)c3ccc(C)cc3)c2C(N)=O)C1 | 8.49%
40 | N#C/C=C\Oc1ccc(Cl)cc1N | -2.18%
41 | CCCCn1c(N)c(N(CCOC)C(=O)c2cccc(S(=O)(=O)N(C)c3ccccc3)c2)c(=O)[nH]c1=O | 3.05%
42 | Cc1ccc2c(c1)N(CCCC(=O)NCc1cccnc1)C(=O)CO2 | 5.63%
43 | CCN(C(=O)CSc1nnnn1-c1ccccc1OC)C1CCS(=O)(=O)C1 (stereo unspecified) | 2.72%
44 | O=C(O)C1=NN(c2c(F)c(F)cc(F)c2F)C(=O)CC1 | -8.71%
45 | COCCOC(=O)c1sc(=S)n(CCOC)c1N | 40% (active)
46 | CC(C)C(=O)N1CCN(CCN=CC2=C(O)CC(c3ccco3)CC2=O)CC1 (stereo unspecified) | -4.57%

Row | Structure (SMILES) | inhibition
47 | CCO[C@@H]1OC(C(=O)NC2CC2)=C[C@H](C)[C@H]1CCCO | 3.42%
48 | CC(=O)N(C)c1ccc(NC(=O)Nc2cccc3ccccc23)cc1 | 1.7%
49 | COc1ccc(SC[C@H](Cc2ccccc2)N2CCN(CCc3ccccc3)CCC2=O)cc1 | 1.82%
50 | O=C1CCCN1CCCNC(=S)Nc1ccc(F)c(Cl)c1 | -6.09%
51 | CC(Sc1nnc(-c2cccs2)n1C1CC1)C(=O)NCC1CCCO1 (stereo unspecified) | 3.19%
52 | CCOC(=O)C1CCN(S(=O)(=O)c2ccc3c(c2)N(C(C)=O)CCO3)CC1 | 2.87%
53 | CSc1nc2ccccc2cc1/C=C(\C#N)c1ccc(Cl)cc1Cl | 3.83%
54 | Cc1c(Br)c([N+](=O)[O-])nn1CC(=O)Nc1sc2c(c1C(=O)OC(C)C)CCC(C)C2 (stereo unspecified) | -2.96%
55 | O=C(Nc1sc2c(c1-c1nc3ccccc3[nH]1)CCCC2)C1CC1 | -3.57%
56 | Cc1ccc2c(C)c(C(=O)N3CCN(c4ccncc4)CC3)oc2c1C | 10.5%
57 | O=C(O)c1ccn(COc2ccc(Br)cc2)n1 | 5.52%
58 | COc1ccc(Br)cc1CN1CCN(C(=O)c2cccc(OC)c2OC)CC1 | -2.08%
59 | CCCc1nc2ccccc2c(C(=O)OCc2nnc(-c3cc(OC)c(OC)c(OC)c3)o2)c1CC | -9.57%
60 | CC(C)(C)NS(=O)(=O)NC(=O)C1=C(N2CCCC2)COC1=O | -1.86%
61 | O=C(CSc1nnc(-c2ccoc2)o1)N1CCOCC1 | 6.68%
62 | O=C(CNC(=O)c1ccccc1F)OCC(=O)c1c[nH]c2ccccc12 | 3.57%
63 | Cc1ccn2c(=O)c(NC(=O)c3cccc4ccccc34)c(C)nc2c1 | -5.92%
64 | O=[N+]([O-])c1ccc2nc(-c3ccccn3)[nH]c2c1 | 4.37%
65 | COCCn1c(SCC(=O)c2[nH]c(C)c(C(C)=O)c2C)nc2ccccc2c1=O | 1.17%
66 | O=C(Nc1ccc(Br)cc1)c1cc(S(=O)(=O)Nc2ccccn2)ccc1Cl | -7.4%
67 | O=C(CCc1nnc2ccc(NCc3ccccc3Cl)nn12)NCC1CCN(C2CCCC2)C1 (stereo unspecified) | -2.3%
68 | COc1ccc(NC(=O)C(C)SCc2ccccc2)cc1 (stereo unspecified) | 0.17%
69 | CC(C)(COC(=O)Nc1ccccc1)COC(=O)Nc1ccccc1 | -8%

Row | Structure (SMILES) | inhibition
70 | C/C=C/C=C/C(=O)OCC(=O)Nc1ccc(Cl)cc1 | -1.55%
71 | O=C1NC[C@@H](Cc2ccc(O)cc2)N(CCc2cccc(F)c2)C1=O | 5.74%
72 | CCC(C)[C@H](NC(=O)N1c2ccccc2NC(=O)[C@@H]1C(C)C)C(=O)N[C@@H](Cc1ccccc1)C(=O)O (stereo partly specified) | 6.36%
73 | O=C(CNS(=O)(=O)c1ccc2ccccc2c1)Nc1ccc(F)c(F)c1F | 2.38%
74 | COP1(=O)C[C@@H](O)[C@@H](O)[C@@H](COCc2ccccc2)O1 (stereo partly specified) | -2.74%
75 | CC(C(=O)N1CCN(c2ccccc2F)CC1)c1ccc([N+](=O)[O-])cc1 (stereo unspecified) | 7.31%
76 | O=S(=O)(NC1CC2CCC1C2)c1ccc(Cl)cc1 (stereo unspecified) | 0.26%
77 | CC(=O)Nc1c2c(nn1-c1ccc(C)cc1C)CS(=O)C2 (stereo unspecified) | -11.2%
78 | C=CCn1c(-c2ccc(Cl)cc2)ccc(C#N)c1=O | -12.4%
79 | Cc1onc(-c2c(F)cccc2Cl)c1C(=O)N(C)CC(=O)Nc1cccc(F)c1 | 2.86%
80 | Cc1ccc(OCC(=O)c2cc(C)n(Cc3ccco3)c2C)c([N+](=O)[O-])n1 | -2.09%
81 | COc1cccc(CNc2ncc(-c3ccccc3)n2C)c1 | -4.35%
82 | C/C(=N/NS(=O)(=O)c1ccccc1)c1ccc(NC(=O)C(F)(F)F)cc1 | -8.65%
83 | O=C(NCc1ccccc1)C1=C[C@@H](c2ccccc2)C[C@@H](OCCCCO)O1 | -9.25%
84 | CC(O)CN(Cc1ccc(Cl)cc1)CC(C)O (stereo unspecified) | 6.26%
85 | CCNc1nc(N)nc(Oc2ccc(OCC)nn2)n1 | 1.15%
86 | O=C(Nc1nnc(Cc2ccc(Cl)cc2)s1)c1ccncc1 | 7.51%
87 | C[C@H](NS(=O)(=O)c1ccc(Cl)cc1)C(=O)OCC(=O)N1CCOCC1 | 3.78%
88 | Cc1nc2nc[nH]n2c(=O)c1NC(=O)c1cccc(OCC(C)C)c1 | 2.66%
89 | O=C(NCCN1CCOC1=O)C1CCC(=O)N(CCc2ccc(Cl)cc2)C1 (stereo unspecified) | -0.05%
90 | O=C1Nc2cc(C(=O)N3CCN(c4ccc(F)cc4)CC3)ccc2NC1CSCc1cccc(F)c1 (stereo unspecified) | -19.6%
91 | CCN(CC)CCCN=C(N)N | 1.64%
